Data from PubChem BioAssay (NCI).
The panel holds about 83,000 compounds, 20% with a hit somewhere; the sample as a whole holds those more often.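 Method: cells in 96-well plates; compound added at one concentration; 48 h incubation; percent growth measured; values under 10 scored active.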 Calls of active or inactive are those of the source.

Columns and labels:
Assay in all cases: NCI-60 one-dose screen, 48 h (100 = growth as untreated, 0 = no growth, -100 = all killed)
Details in all cases: 10 µM unless noted
T-47D breast = system: T-47D breast
BT-549 breast = system: BT-549 breast
MDA-MB-435 melanoma = system: MDA-MB-435 melanoma
SW-620 colon = system: SW-620 colon
MCF7 breast = system: MCF7 breast
KM12 colon = system: KM12 colon
HCT-116 colon = system: HCT-116 colon
HCC-2998 colon = system: HCC-2998 colon

Measured: growth

OCCN1CCN(c2nc(Nc3ccc(-c4nc5ccccc5[nH]4)cc3)c3cn[nH]c3n2)CC1
active: T-47D breast -68.4% | BT-549 breast -52.3% | MDA-MB-435 melanoma -89.9% | SW-620 colon -85.4% | MCF7 breast -74.4% | KM12 colon -73.1%

CC[C@H]1OC(=O)[C@H](C)[C@@H](O[C@H]2C[C@@](C)(OC)[C@@H](O)[C@H](C)O2)[C@H](C)[C@@H](O[C@@H]2O[C@H](C)C[C@H](N(C)C)[C@H]2O)[C@](C)(O)C[C@H](C)CN(C)[C@H](C)[C@@H](O)[C@]1(C)O
inactive: T-47D breast 108% | BT-549 breast 98.4% | MDA-MB-435 melanoma 96.9% | SW-620 colon 84.2% | HCT-116 colon 90.3% | HCC-2998 colon 95.9% | KM12 colon 95.4%

COc1ccc(-c2cc(C(=O)N=Nc3c(O)[nH]c4ccc(Br)cc34)no2)cc1
inactive: T-47D breast 93.6% | BT-549 breast 107% | MDA-MB-435 melanoma 101% | SW-620 colon 93.7% | MCF7 breast 94.1% | HCC-2998 colon 104% | KM12 colon 100%

Oc1cccc(-c2nc(N3CCOCC3)c3c4c(sc3n2)CCCC4)c1
active: T-47D breast 9.18%
inactive: BT-549 breast 45.4% | SW-620 colon 63.3% | MCF7 breast 42% | HCT-116 colon 66.5% | HCC-2998 colon 81.9% | KM12 colon 62.6%

O=C(Nc1ccc(Cl)cc1)c1cc2cc(F)ccc2cc1O
active: T-47D breast -7.01% | BT-549 breast 1.77% | MCF7 breast 7.1%
inactive: SW-620 colon 15.5% | HCT-116 colon 12.3% | HCC-2998 colon 27.8% | KM12 colon 12.3%

O=C1c2cc3c(cc2-c2c1c1cc(F)c(F)cc1c(=O)n2CCCn1ccnc1)OCO3
inactive: BT-549 breast 12.5%
active: T-47D breast 4.88% | MDA-MB-435 melanoma 8.57% | SW-620 colon 8.92% | MCF7 breast -1.22% | KM12 colon 3.55%

CN1C(=O)C2(SCC(C(=O)NCc3ccccc3)N2C(=O)C2CCCCC2)c2ccccc21 (stereo unspecified)
inactive: T-47D breast 101% | BT-549 breast 98.3% | SW-620 colon 91.8% | MCF7 breast 94.8% | HCT-116 colon 96.2% | HCC-2998 colon 109% | KM12 colon 92.1%

NC(N)=N/N=C(/c1ccccc1)c1ccc(F)cc1
inactive: T-47D breast 51.2% | BT-549 breast 14.7% | SW-620 colon 28.8% | MCF7 breast 12.3%
active: MDA-MB-435 melanoma -19.2% | KM12 colon -7.82%

C#CC(F)(F)[C@]1(O)CC[C@H]2[C@@H]3CCC4=CC(=O)CCC4=C3[C@@H](c3ccc(C(C)=O)cc3)C[C@@]21C
inactive: T-47D breast 58.4% | BT-549 breast 106% | MDA-MB-435 melanoma 102% | SW-620 colon 81.1% | MCF7 breast 58% | KM12 colon 29.8%

CC(C)c1c(C(=O)c2ccccc2)c(-c2ccccc2)c(-c2ccc(F)cc2)n1CC[C@@H](O)C[C@@H](O)CC(=O)O
inactive: T-47D breast 91.4% | BT-549 breast 70.2% | MDA-MB-435 melanoma 68.9% | SW-620 colon 76.2% | HCT-116 colon 47.4% | HCC-2998 colon 85.6% | KM12 colon 91%

COc1cc2nnc3c4cccnc4[nH]c3c2cc1OC
inactive: T-47D breast 24.5% | MDA-MB-435 melanoma 49.7% | HCC-2998 colon 88% | KM12 colon 32%
active: SW-620 colon 9.61% | MCF7 breast 2.75% | HCT-116 colon 5.66%

O=C(/C=C/C=C/c1ccc2c(c1)OCO2)N/N=C\c1ccc(O)cc1O
active: HCT-116 colon 8.67%
inactive: T-47D breast 23.9% | MDA-MB-435 melanoma 32.6% | SW-620 colon 26.5% | MCF7 breast 14.1% | HCC-2998 colon 38.9% | KM12 colon 23.4%

CC(C)(O)c1cn(CCCCN2C(=O)C(=O)c3ccccc32)nn1
inactive: T-47D breast 99.5% | MDA-MB-435 melanoma 101% | SW-620 colon 99.6% | MCF7 breast 93.9% | HCT-116 colon 101% | HCC-2998 colon 103% | KM12 colon 101%

COc1cc2c(cc1-c1c(C)noc1C)ncc1nc(C3CCOCC3)n([C@@H](C)COC(F)F)c12
inactive: T-47D breast 38.1% | BT-549 breast 64.1% | SW-620 colon 63.4% | MCF7 breast 18.4% | HCT-116 colon 30.5% | HCC-2998 colon 43.3% | KM12 colon 48.8%

CC(=O)c1cc(C(=O)c2ccc3c(c2)Sc2ccccc2N3)n2ccccc12
inactive: T-47D breast 43% | BT-549 breast 45.8% | SW-620 colon 23.9% | MCF7 breast 24.7%
active: HCT-116 colon 0.708% | KM12 colon 9.91%

O=C1/C(=C(/c2ccccc2)N2CCOCC2)Cc2ccccc21
active: T-47D breast -34.4% | BT-549 breast -7.68% | SW-620 colon 0.554% | HCT-116 colon -46.3% | HCC-2998 colon -71.8%
inactive: MCF7 breast 17.9% | KM12 colon 36.2%

O=C1c2ccccc2C(=O)c2c(N=Nc3[nH]c(=S)[nH]c3O)cccc21
active: MDA-MB-435 melanoma -67.7%
inactive: T-47D breast 21.8% | SW-620 colon 18% | MCF7 breast 18.7% | HCT-116 colon 20.1% | HCC-2998 colon 29.9% | KM12 colon 17%

COc1ccc(S(=O)(=O)N2CCCCC2)cc1NC(=O)c1[nH]c(C)c2c1CCCCC2=O
inactive: T-47D breast 15.2% | BT-549 breast 50.1% | SW-620 colon 54% | MCF7 breast 12.3% | HCC-2998 colon 15.8% | KM12 colon 24.9%

Cn1cc(-c2nonc2-c2c[nH]c3ccccc23)c2cccnc21
inactive: T-47D breast 27% | SW-620 colon 14.1% | MCF7 breast 19.4% | HCT-116 colon 24.3% | HCC-2998 colon 69.9% | KM12 colon 20.1%
active: MDA-MB-435 melanoma -22.6%

COc1cc2c(cc1-c1c(C)noc1C)ncc1nc(C3CCC(F)(F)CC3)n([C@H](C)COC(F)F)c12
inactive: T-47D breast 46% | MDA-MB-435 melanoma 36.8% | SW-620 colon 57.3% | MCF7 breast 18.7% | HCT-116 colon 33% | HCC-2998 colon 46.4% | KM12 colon 45.4%

COc1ccc(C(=O)COc2ccc(/C=C3\Oc4ccc(OC)cc4C3=O)cc2)cc1
inactive: T-47D breast 103% | BT-549 breast 99.2% | SW-620 colon 95.9% | MCF7 breast 110% | HCT-116 colon 84.9% | KM12 colon 94%

Cn1c(=O)[nH]c(=O)c2nc(CCC(=O)NCCC(=O)O)c(=O)[nH]c21
inactive: T-47D breast 98.8% | BT-549 breast 105% | SW-620 colon 101% | MCF7 breast 103% | HCT-116 colon 109% | HCC-2998 colon 98.3% | KM12 colon 102%

Cc1cc(C)nc(SC2=C(Nc3cccc(Cl)c3)C(=O)N(Cc3ccccc3)C2=O)n1
inactive: T-47D breast 22.2% [30 µM] | BT-549 breast 65.5% [30 µM] | SW-620 colon 72% [30 µM] | MCF7 breast 49.8% [30 µM] | HCT-116 colon 43.5% [30 µM] | KM12 colon 83.7% [30 µM]

O=C1C=C(O)C(=O)C(CC2=C(O)C(=O)C=C(O)C2=O)=C1O
inactive: T-47D breast 104% | MDA-MB-435 melanoma 100% | SW-620 colon 97.8% | MCF7 breast 105% | HCT-116 colon 106% | HCC-2998 colon 97.2% | KM12 colon 104%

CCN(CC)c1ccc(-c2cc(-c3cc(OC)c(OC)c(OC)c3)nc(N3CCOCC3)c2C#N)cc1
inactive: T-47D breast 22.2% | BT-549 breast 38.6% | SW-620 colon 30.8% | MCF7 breast 29.8% | HCT-116 colon 10.5% | HCC-2998 colon 29.9% | KM12 colon 27.1%

Cc1c(/C=C/[N+](=O)[O-])ccc2c1[nH]c1ccccc12
active: MCF7 breast -11.9% | HCT-116 colon -97.8%
inactive: T-47D breast 78.1% | BT-549 breast 59.2% | SW-620 colon 77.7% | KM12 colon 52.4%

CCn1c(O)c(/C=N/NC(=O)C(C)c2ccc(CC(C)C)cc2)sc1=S (stereo unspecified)
inactive: T-47D breast 38% | BT-549 breast 11.5% | SW-620 colon 27.3% | MCF7 breast 20.5% | HCT-116 colon 11.6% | KM12 colon 18.7%

c1ccc(-c2cc3n4c(-c5ccccc5)nn(-c5ccccc5)c4cnc-3n2)cc1
inactive: T-47D breast 54.2% | MDA-MB-435 melanoma 60.4% | SW-620 colon 52.2% | MCF7 breast 50.6% | HCT-116 colon 30.9% | HCC-2998 colon 83.9% | KM12 colon 70.6%
